Common to all, as to assay: log2 fold change, soluble protein after heating vs DMSO (PISA); higher = thermal stabilisation; K562 lysate, 10 uM; active = over 0.2 and 3.5 SD of the protein, either way, in both replicates (recomputed)
Compound in test [1]: CN1CC[C@H](c2c(O)cc(O)c3c(=O)cc(-c4ccccc4Cl)oc23)[C@H](O)C1 [alvocidib]
The procedure, abridged: (§1)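 K562 pellets were dounce-homogenised in PBS pH 7.4 containing 1 mM MgCl2, and the crude extract, at 1 mg/mL protein, was exposed to 10 μM compound for 30 min. Aliquots were heated for 3 min across 48°C-58°C, pooled, brought to 0.5% NP-40 at 4°C and spun at 21,000xg for 90 min, with the supernatant taken as soluble protein. TMTpro 16plex LC-MS/MS with equalised channel sums quantified that protein. Values are log-two fold changes in thermal stability relative to solvent controls, taken from duplicates.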

Compound in test [2]: CN1CCc2c(c3ccccc3n2Cc2ccc(C(=O)NO)cc2)C1 [Tubastatin A]
The procedure, abridged:
as §1

Compound in test [3]: CNC(=O)C1=CC=CC=C1NC2=NC(=NC=C2Cl)NC3=C(C=C(C=C3)N4CCOCC4)OC
The procedure, abridged:
as §1

Compound in test [4]: CNC(=O)c1ccc(Nc2ncc(C(F)(F)F)c(NCc3nccnc3N(C)S(C)(=O)=O)n2)cc1 [defactinib]
Summed up:
as §1

Compound in test [5]: CNc1nc(-c2ccc3c(N)n[nH]c3c2)cc(N2C[C@@H](C(=O)NC3CCCCC3)CC[C@H]2C)n1
The procedure, abridged: as §1

Compound in test [6]: COC(=O)N[C@@H](C)CNc1nccc(-c2cn(C(C)C)nc2-c2cc(Cl)cc(NS(C)(=O)=O)c2F)n1 [encorafenib]
Summed up: as §1

Compound in test [7]: COC(=O)[C@H](CCSC)NC(=O)C1=C(C=C(C=C1)NC[C@H](CS)N)C2=CC=CC=C2
The procedure, abridged:
as §1

Compound in test [8]: COc1cc2nc(-c3cc(F)ccc3O)nc(N[C@@H]3CNC[C@H]3C(C)(C)O)c2cc1OC
Summed up: as §1

Compound in test [9]: CS(=O)(=O)CCNCc1ccc(-c2ccc3ncnc(Nc4ccc(OCc5cccc(F)c5)c(Cl)c4)c3c2)o1 [lapatinib]
Summed up: as §1

Compound in test [10]: CS(=O)(=O)N1CCN(Cc2cc3nc(-c4cccc5[nH]ncc45)nc(N4CCOCC4)c3s2)CC1 [pictilisib]
Summed up: as §1

Compound in test [11]: C[C@@H](Oc1cc(-c2cnn(C3CCNCC3)c2)cnc1N)c1c(Cl)ccc(F)c1Cl [crizotinib]
The procedure, abridged: as §1

Compound in test [12]: C[C@H](C1=CC=C(C=C1)C(=O)NC2=C3C=CNC3=NC=C2)N
The procedure, abridged:
as §1

Compound in test [13]: C[C@H](Nc1ncnc2nc[nH]c12)c1cc2cccc(Cl)c2c(=O)n1-c1ccccc1 [duvelisib]
Summed up:
as §1

Compound in test [14]: Cc1cc(Nc2cc(CN3CCOCC3)c3nc(C)c(Cc4ccc(Cl)cc4F)n3n2)n[nH]1 [gandotinib]
Summed up:
as §1

Compound in test [15]: Cc1cc(Nc2cc(N3CCN(C)CC3)nc(Sc3ccc(NC(=O)C4CC4)cc3)n2)n[nH]1 [tozasertib]
Summed up:
as §1

Compound in test [16]: Cc1ccc(-n2nc(C(C)(C)C)cc2NC(=O)Nc2ccc(OCCN3CCOCC3)c3ccccc23)cc1 [doramapimod]
The procedure, abridged:
as §1

Compound in test [17]: Cc1ccc(NC(=O)c2ccc(CN3CC[C@H](N(C)C)C3)c(C(F)(F)F)c2)cc1Nc1nccc(-c2cncnc2)n1 [bafetinib]
Summed up:
as §1

Compound in test [18]: Cc1cccc(CC(=O)N2CCc3c2ccc(-c2cn(C)c4ncnc(N)c24)c3F)n1
The procedure, abridged:
as §1

Compound in test [19]: COc1cc(Nc2ncc3c(n2)-c2ccc(Cl)cc2C(c2c(F)cccc2OC)=NC3)ccc1C(=O)O [alisertib]
Summed up:
as §1

Compound in test [20]: COc1cc2ncnc(Nc3ccc(F)c(Cl)c3)c2cc1OCCCN1CCOCC1 [gefitinib]
Summed up:
as §1

About 8,800 targets were measured; listed, in parts, are those with a hit and a random draw of the rest. About 0.5% of all pairs of compound and target were hits. A number with no mark means an inactive call.

UniProt Q2VPB7, sequence (Q2VPB7 whole entry, looked up): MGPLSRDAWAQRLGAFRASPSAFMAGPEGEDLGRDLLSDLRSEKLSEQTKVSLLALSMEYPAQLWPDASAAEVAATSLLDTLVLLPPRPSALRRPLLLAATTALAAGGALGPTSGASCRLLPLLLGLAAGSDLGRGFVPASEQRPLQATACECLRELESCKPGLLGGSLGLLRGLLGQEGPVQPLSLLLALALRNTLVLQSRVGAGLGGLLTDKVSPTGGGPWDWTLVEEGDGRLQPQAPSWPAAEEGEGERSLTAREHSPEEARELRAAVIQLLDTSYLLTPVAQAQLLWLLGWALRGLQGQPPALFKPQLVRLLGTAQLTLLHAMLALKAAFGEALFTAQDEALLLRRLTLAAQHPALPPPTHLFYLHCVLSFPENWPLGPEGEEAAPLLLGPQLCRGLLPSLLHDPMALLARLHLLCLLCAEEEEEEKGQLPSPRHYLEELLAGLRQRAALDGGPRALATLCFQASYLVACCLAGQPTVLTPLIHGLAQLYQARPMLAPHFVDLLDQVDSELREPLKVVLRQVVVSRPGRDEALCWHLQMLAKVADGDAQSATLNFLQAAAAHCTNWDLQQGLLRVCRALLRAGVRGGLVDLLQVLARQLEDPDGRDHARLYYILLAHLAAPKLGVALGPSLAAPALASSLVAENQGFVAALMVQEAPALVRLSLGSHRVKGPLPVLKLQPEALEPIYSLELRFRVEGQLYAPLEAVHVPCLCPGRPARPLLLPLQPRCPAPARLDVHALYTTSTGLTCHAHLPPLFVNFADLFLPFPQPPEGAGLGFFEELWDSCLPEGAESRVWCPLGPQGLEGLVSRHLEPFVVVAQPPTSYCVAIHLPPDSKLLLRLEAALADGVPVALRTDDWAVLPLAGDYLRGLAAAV
UniProt O15120, sequence (O15120 whole entry, looked up): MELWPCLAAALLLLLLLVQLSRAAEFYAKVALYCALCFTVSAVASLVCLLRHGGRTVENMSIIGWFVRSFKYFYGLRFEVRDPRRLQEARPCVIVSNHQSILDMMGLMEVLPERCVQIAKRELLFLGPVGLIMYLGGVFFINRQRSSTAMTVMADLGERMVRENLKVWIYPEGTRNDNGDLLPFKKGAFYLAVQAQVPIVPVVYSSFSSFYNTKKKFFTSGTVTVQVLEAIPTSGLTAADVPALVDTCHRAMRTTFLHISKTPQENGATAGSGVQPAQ
UniProt P35611, sequence (P35611 whole entry, looked up): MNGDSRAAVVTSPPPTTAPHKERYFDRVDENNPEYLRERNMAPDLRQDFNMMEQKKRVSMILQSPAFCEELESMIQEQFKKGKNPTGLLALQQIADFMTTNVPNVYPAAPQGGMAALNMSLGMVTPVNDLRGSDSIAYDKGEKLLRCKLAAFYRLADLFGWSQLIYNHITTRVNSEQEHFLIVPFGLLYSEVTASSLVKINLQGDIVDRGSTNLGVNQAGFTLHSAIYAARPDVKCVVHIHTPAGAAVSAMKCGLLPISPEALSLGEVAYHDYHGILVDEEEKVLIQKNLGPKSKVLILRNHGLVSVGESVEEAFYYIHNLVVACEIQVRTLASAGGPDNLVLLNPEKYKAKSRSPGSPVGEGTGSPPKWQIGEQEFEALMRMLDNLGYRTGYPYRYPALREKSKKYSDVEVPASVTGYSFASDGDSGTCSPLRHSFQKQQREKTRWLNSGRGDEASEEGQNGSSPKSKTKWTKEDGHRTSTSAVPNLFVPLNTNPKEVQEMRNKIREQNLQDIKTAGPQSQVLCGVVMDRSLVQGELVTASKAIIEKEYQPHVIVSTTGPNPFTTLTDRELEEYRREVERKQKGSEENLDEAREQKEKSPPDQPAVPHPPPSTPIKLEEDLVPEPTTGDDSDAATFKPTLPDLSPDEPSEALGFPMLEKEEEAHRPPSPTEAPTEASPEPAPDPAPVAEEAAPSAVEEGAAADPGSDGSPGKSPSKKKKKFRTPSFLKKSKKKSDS
UniProt Q13686, sequence (Q13686 whole entry, looked up): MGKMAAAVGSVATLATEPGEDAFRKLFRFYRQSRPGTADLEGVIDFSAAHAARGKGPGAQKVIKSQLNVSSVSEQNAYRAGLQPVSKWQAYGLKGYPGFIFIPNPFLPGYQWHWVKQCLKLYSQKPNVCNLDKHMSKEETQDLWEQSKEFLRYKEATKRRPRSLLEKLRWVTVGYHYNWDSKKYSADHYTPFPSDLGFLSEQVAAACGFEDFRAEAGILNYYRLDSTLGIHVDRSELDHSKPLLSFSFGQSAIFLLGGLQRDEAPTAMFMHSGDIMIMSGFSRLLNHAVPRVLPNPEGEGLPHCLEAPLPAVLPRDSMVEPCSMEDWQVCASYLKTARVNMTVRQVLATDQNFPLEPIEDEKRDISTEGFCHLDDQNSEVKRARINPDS
UniProt Q9BT30, sequence (Q9BT30 whole entry, looked up): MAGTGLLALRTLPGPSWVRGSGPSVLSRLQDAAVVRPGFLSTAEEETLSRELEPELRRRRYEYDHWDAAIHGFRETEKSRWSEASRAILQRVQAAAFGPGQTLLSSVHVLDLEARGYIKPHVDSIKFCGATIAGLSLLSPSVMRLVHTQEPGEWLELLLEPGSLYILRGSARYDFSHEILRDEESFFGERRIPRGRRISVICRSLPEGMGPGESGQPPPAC
UniProt Q92685, sequence (Q92685 whole entry, looked up): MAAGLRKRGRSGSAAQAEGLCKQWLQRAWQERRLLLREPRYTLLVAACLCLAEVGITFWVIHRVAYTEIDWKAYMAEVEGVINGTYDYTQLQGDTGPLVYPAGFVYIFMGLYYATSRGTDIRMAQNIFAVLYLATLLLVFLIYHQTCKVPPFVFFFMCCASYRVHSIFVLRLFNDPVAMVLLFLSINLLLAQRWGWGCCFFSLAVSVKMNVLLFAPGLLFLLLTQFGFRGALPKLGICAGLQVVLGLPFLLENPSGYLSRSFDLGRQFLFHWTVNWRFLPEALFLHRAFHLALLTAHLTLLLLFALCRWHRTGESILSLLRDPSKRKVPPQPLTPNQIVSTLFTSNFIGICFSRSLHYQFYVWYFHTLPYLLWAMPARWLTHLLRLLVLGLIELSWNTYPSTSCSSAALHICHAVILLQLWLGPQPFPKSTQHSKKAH

As for ALG3 (UniProt Q92685), the log2 fold change in test [1] was -0.04; in test [2], -0.009; in test [3], -0.436; in [4], 0.165; in [5], -0.043; in test [6], -0.061. The log2 fold change in test [7] is 0.171; in test [8] it was -0.033; in test [9], -0.069; in [10], 0.031; in test [11] it was -0.057; in [12], -0.15. Also, the log2 fold change in [13] was -0.104; in test [14] it was 0; in test [15], -0.04; in test [16], 0.037; in test [17], -0.061; in [18], 0.261.
With ADD1 isoform 4 (UniProt P35611), the log2 fold change in test [1] was -0.397; in test [2] it was 0.303; in test [3], -0.081; in [4] it was 0.071; in test [5], 0.051; in [6], -0.034. Besides, the log2 fold change was 0 in [7]; 0.094 in test [8]; -0.006 in test [9]; -0.168 in test [10]; -0.745 (active) in test [12]; 0.029 in [13]. The log2 fold change in [14] was 0.556; in test [15], -0.044; in test [17], 0.097; in [18], 0.563.
For the target ACTG1 (UniProt K7EM38), the log2 fold change was -0.286 in [6]; 0.142 in [7]; 0.099 in test [8]; -0.08 in [9]; 0.207 in test [15].
With ALKBH1 (UniProt Q13686), the log2 fold change in test [1] was 0.003; in test [2] it was -0.018; in test [3], -0.113; in test [4], -0.008; in test [5], 0.027; in test [6], -0.016. Further, the log2 fold change is 0.073 in test [7]; -0.044 in [19]; -0.07 in test [20]; -0.016 in test [12]; 0.014 in test [13]; 0 in test [14]. Moreover, the log2 fold change is 0.09 in test [15] and 0.048 in test [18].
On to AGPAT2 (UniProt O15120), for which the log2 fold change was -0.008 in test [1]; 0.01 in [2]; 0.091 in test [3]; -0.104 in test [4]; 0.054 in [6]; -0.043 in test [7]. The log2 fold change is 0.009 in test [19]; 0.052 in test [20]; -0.097 in [11]; 0.006 in [12]; -0.145 in [14]; 0.048 in test [15]. The log2 fold change in test [16] is 0.1; in test [18], 0.021.
As to ADK, A0A5F9ZH76, the log2 fold change was 0.008 in [19]; -0.063 in [8]; 0.072 in [20]; -0.013 in [9]; -0.074 in test [10]; 0.147 in test [17].
With AP5B1 (UniProt Q2VPB7), the log2 fold change in test [1] is -0.091; in test [2], -0.149; in test [3], 0.099; in test [5], -0.092; in test [6], -0.017; in test [7], -0.011. The log2 fold change in test [19] was -0.008; in test [8], -0.059; in [20] it was 0.05; in test [9] it was 0.095; in [10] it was -0.046; in [11] it was 0.069. In addition, the log2 fold change in test [12] is 0.034; in test [13], -0.012; in test [14], -0.092; in [15], -0.028; in test [16] it was 0.272; in [17], -0.056. Also, the log2 fold change in [18] was 0.047.
ALKBH7 (UniProt Q9BT30): the log2 fold change is -0.016 in [1]; -0.045 in [2]; 0.35 in test [3]; -0.029 in [5]; -0.115 in test [6]; 0.201 in test [7]. The log2 fold change was 0.333 in test [19]; -0.108 in [20]; -0.049 in [11]; 0.289 in test [12]; 0.091 in test [13]; 0.08 in test [14]. Further, the figures for the log2 fold change in test [15], in test [16] and in [18] were -0.045, -0.062 and 0.187, respectively.

Values taken from the supplement of paper PMC10849652.
